Only some compounds are listed: those with a hit (about 5.8% of all), similar ones and a draw of the others.
KB-V1 cytotox: KB-V1 MDR subline cytotoxicity; KB-V1 MDR cells viability, CellTiter-Glo, 72 h; Potency, µM (top dose mostly 46.1 µM), most hits filed as cytotoxic; hit rate 3.4% among 400,000; further: on the % scale 0 is the no-effect control and ±100 the full control effect; nearly all actives have a fitted effect of over 60% in size
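Cytotoxicity via CellTiter-Glo luminescence after 72 h compound exposure at 37 degrees C. Cells: drug-selected KB-V1 line, DMEM phenol-red free plus 10% FBS. Compounds tested at multiple concentrations; normalized data fitted to concentration-effect curves.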
PINK1 modulator: PINK1 expression modulation; PINK1 immunofluorescence, high-content cytometry, 24 h; Potency, µM (titrated, usually from 76.6 µM), for the others: at the top dose activation (PINK1 increase), hits mostly activators; hit rate 0.2% among 410,000; active means well fitted activation curve with a large enough effect; inconclusive means small, poorly fitted or top-dose-only effect; cell line not stated here; further: % of control where 0% means no effect; nearly all actives have a fitted effect of over 65% in size
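Fluorescence from anti-PINK1 antibody, together with nuclear and cell stains, was scanned on a laser-scanning cytometer. Before staining, stable-line cells were incubated 24 hours with compounds at 5 concentrations; primary antibody 12 h at 10 degrees C.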
ALOX12 inh: inhibitors of human 12S-lipoxygenase ALOX12; purified 12hLO, xylenol orange hydroperoxide absorbance; Potency, µM (doses to about 108 µM), for the others: at the top dose activity change, negative = inhibition, usual class: inhibitors; hit rate 1.1% among 580,000; AID 1671190; further: on the % scale 0 is the no-effect control and ±100 the full control effect
Target sequence (P18054 whole entry, looked up): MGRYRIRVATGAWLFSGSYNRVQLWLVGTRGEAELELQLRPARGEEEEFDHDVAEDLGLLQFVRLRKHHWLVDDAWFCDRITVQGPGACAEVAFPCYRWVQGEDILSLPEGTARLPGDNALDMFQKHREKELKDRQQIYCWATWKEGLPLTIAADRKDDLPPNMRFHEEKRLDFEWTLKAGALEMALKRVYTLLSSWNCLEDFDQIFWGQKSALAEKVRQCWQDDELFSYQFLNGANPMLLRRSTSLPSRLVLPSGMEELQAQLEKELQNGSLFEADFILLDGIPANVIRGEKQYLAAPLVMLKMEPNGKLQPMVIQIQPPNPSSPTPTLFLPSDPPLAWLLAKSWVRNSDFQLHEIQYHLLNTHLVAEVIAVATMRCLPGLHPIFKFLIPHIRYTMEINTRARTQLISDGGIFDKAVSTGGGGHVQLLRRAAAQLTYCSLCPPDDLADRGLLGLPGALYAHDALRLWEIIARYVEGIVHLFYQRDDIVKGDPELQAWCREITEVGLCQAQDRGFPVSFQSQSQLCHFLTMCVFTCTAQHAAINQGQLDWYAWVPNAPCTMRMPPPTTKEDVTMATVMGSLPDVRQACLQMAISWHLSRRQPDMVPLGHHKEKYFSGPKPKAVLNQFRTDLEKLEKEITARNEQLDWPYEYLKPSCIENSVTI
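Hydroperoxide product was detected by ferrous iron/xylenol orange as the 573 to 405 nm absorbance ratio. Arachidonic acid at 40 uM (final) was turned over for 30 min at room temperature by 150 nM human 12hLO, pH 7.0 Hepes buffer, after 15 min compound preincubation.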
SW480 rerep: inducers of DNA re-replication in SW480 colon cancer cells | SW480 DNA re-replication, Hoechst DNA content imaging, 48 h | Potency, µM (titrated, usually from 46.1 µM), for the others: at the highest dose re-replication activation, actives largely listed as activators | hit rate 1.8% among 340,000 | AID 624297; further: % of control where 0% means no effect; nearly all actives have a fitted effect of over 55% in size
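DNA re-replication was detected as more nuclei of elevated Hoechst intensity after 48 hr exposure to compound (23 nL pinned per well of 250 cells).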
KB-3-1 tox: KB-3-1 parental cell cytotoxicity; KB-3-1 viability, CellTiter-Glo ATP luminescence, 72 h; Potency, µM (top dose mostly 46.1 µM), hits mostly cytotoxic; hit rate 1.4% among 400,000; further: on the % scale 0 is the no-effect control and ±100 the full control effect; nearly all actives have a fitted effect of over 60% in size
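KB-3-1 cells, DMEM (no phenol red) + 10% FBS; compound by pin transfer, 72 h, 37 °C. Readout: CellTiter-Glo luminescence after 10 min. Data normalized, curve-fitted.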
MCF10A rereplic: induces DNA re-replication in MCF 10a normal breast cells | Potency, µM (titrated, usually from 46.1 µM), inactives show at the top dose activity, positive = re-replication, most hits filed as activators | AID 624296 | MCF 10A DNA re-replication, Hoechst nuclear intensity, 48 h | hit rate 2.9% among 350,000; further: % of control where 0% means no effect; nearly all actives have a fitted effect of over 50% in size
An asterisk follows results filed as active; i = inactive; ? = inconclusive; . = no result shown; [ ] = another dose, or the depositor's remark. Unless noted, the call rests on the fitted dose curve; in most records, active means well fitted curve in the direction sought with a large enough effect; inconclusive means small, poorly fitted or top-dose-only effect, or another doubt; inactive means no such curve, though single readings can be large; an effect the other way counts as inactive or inconclusive. Potency means the concentration at half of the fitted maximal effect.

SMILES | KB-V1 cytotox | PINK1 modulator | ALOX12 inh | SW480 rerep | KB-3-1 tox | MCF10A rereplic
N#Cc1ccc(Cn2c(=O)n(CCC(=O)NCCc3ccc(Cl)cc3)c(=O)c3sccc32)cc1 | . | . | -11.1% | . | . | .
COc1ccc(/C=N/NC(=O)c2cc3c(ccc4ccccc43)o2)cc1OC | ? | 4.6% | -5.5% | ? | ? | 16.4µM*
O=C(Nc1ccc([N+](=O)[O-])cc1)Nc1ccc(OC(F)F)c(Cl)c1 | 4.61µM* | ? | -11.5% | 18.4µM* | 5.8µM* | ?
COc1cc(/C=C/C(=O)O)ccc1OS(=O)(=O)c1c(C)c(C)cc(C)c1C | i | -1.2% | -19.0% | -20.8% | i | 8.5%
CCc1ccc(/C=N\NC(=O)c2ccc(Br)o2)s1 | 18.4µM* | 2.9% | 6.8% | 13.6% | i | 1.0%
CCOC(=O)C1=C(c2ccccc2)NC(=S)NC1c1cc([N+](=O)[O-])ccc1OC (stereo unspecified) | i | 0.3% | 39.8µM* | 17.0% | i | -2.2%
O=c1c(Cl)c(Cl)cnn1Cc1nnc(-c2ccc(Cl)cc2)o1 | i | -1.7% | -14.9% | 3.66µM* | ? | 5.8µM*
COc1ccc(CCNC(=O)CC2Sc3ccccc3NC2=O)cc1 (stereo unspecified) | . | . | -21.8% | . | . | .
O=C(CNc1cccc2ccccc12)N/N=C/C=C/c1ccco1 | i | 1.3% | 31.6µM* | -5.1% | i | -3.0%
COc1ccc(NC(=O)CN(Cc2ccccc2)Cc2ccccc2)cc1S(N)(=O)=O | 20.6µM* | 3.2% | 3.9% | -100.3% | i | -5.2%
CCOC(=O)c1ccc(Nc2nnc(C(C)(C)C)c(=O)[nH]2)cc1 | ? | 25.1µM* | 0.3% | ? | ? | ?
CC(C)CCNC(=O)c1ccc2c(c1)ncn2C1CCCCC1 | 13µM* | -2.3%[38.3 µM] | -24.4% | -13.9% | i | 25.3%
N#Cc1c(N)nc2c(c1-c1ccc(Br)s1)CCCC2 | i | -0.5% | -11.3% | -40.1% | ? | -5.1%
O=C(NN=Cc1ccc(O)c(O)c1)c1ccccc1 | i | 3.2% | . | . | i | .
COc1ccccc1NS(=O)(=O)c1cc(NC(=O)C(C)(C)C)ccc1N1CCOCC1 | i | -0.5% | -18.6% | -4.7% | i | 13.9%
Cc1cc(C)c2c(N)c(C(=O)Nc3ncc(C)s3)sc2n1 | ? | -0.6% | 0.0%[57.4 µM] | ? | i | 9.2µM*
O=C(Nc1ccc(-c2nc3ccccc3[nH]2)cc1)c1ccccc1NS(=O)(=O)c1ccc(F)cc1 | i | 20.2% | -10.4% | ? | i | 18.4µM*
COc1cc(Br)c(CN2C(=O)NC3(CCCCCC3)C2=O)cc1OC | 6.51µM* | 1.5% | -6.5% | 12.4% | i | -0.4%
CCCn1c(SC(C(=O)Nc2cccc(OC)c2)c2ccccc2)nc2ccccc2c1=O (stereo unspecified) | i | 0.3% | 5.7% | ? | i | 0.8%
O=C(NCCc1ccccc1)c1nc(-c2ccc3[nH]ccc3c2)no1 | . | . | -2.9% | . | . | .
O=c1[nH]c2ccccc2c(=O)c2ccccc12 | i | 0.5% | -16.4% | . | i | .
O=C(CNc1ccc(OC(F)(F)F)cc1)N1CCNC1=O | . | . | 17.2% | . | . | .
O=C(/C=C/c1ccccc1)NC(=S)Nc1ccc2c3c(cccc13)CC2 | i | 15.1% | -1.5% | -2.2% | 4.11µM* | ?
Cn1cccc1CN1CCC(N2C(=O)C(OCC3CC3)C23CCCCC3)CC1 (stereo unspecified) | . | . | 68.6% | . | . | .
Cc1ccccc1NC(=S)NCCO | i | -1.0% | -1.8% | -4.3% | i | -4.5%
SMILES | KB-V1 cytotox | PINK1 modulator | ALOX12 inh | SW480 rerep | KB-3-1 tox | MCF10A rereplic
COc1ccc(NC(=O)c2nc(-c3ccccc3)oc2C)c(OC)c1 | . | . | 23.2% | . | . | .
O=C(CCc1ncc(-c2ccc(F)cc2)o1)N1CCSCC1 | . | . | -6.8% | . | . | .
O=C1N/C(=N/N=C/c2ccccc2O)SC1Cc1ccc(F)cc1 (stereo unspecified) | ? | 13.7% | 28.8% | ? | ? | 28.2%
Cn1cc(-c2coc3c(C(=O)Nc4ccccc4)cccc23)cn1 | 10.3µM* | 1.8% | -19.3% | . | i | .
CC(C)(C)C1=C(C#N)C(c2cccnc2)C(C#N)=C(N)O1 (stereo unspecified) | i | 2.4% | ? | -3.4% | i | 3.0%
COc1cc2c(cc1OC)C(COc1ccc([N+](=O)[O-])cc1)N(C(C)=O)CC2 (stereo unspecified) | ? | 0.8% | 0.0% | -0.5% | 16.4µM* | -3.3%
N#Cc1ccc(-c2nc3ccc(Br)cc3c(=O)n2O)cc1 | i | -3.6% | 2.5% | -4.5% | ? | 0.7%
O=C(COC(=O)C1CC2C=CC1C2)Nc1c(Br)cc([N+](=O)[O-])cc1Br (stereo unspecified) | . | 9.4% | 22.4µM* | 1.8% | . | -10.3%
CCCCCCCNC1=CC(=O)CC(c2ccccc2)C1 (stereo unspecified) | ? | 39.8µM* | -7.3% | ? | 7.31µM* | 18.4µM*
O=C(c1ccc(F)cc1Cl)N1CCC2(CC1)NC(=O)N(c1ccccc1Cl)N2 | . | . | 1.41µM* | . | . | .
Cc1ccc2c(n1)N(C)[C@H](CO)CCN(Cc1ccc(C(C)C)cc1)C2 | . | . | 3.2%[176 µM] | . | . | .
COc1ccc(C(=O)Nc2nc3c(s2)C[C@@H]2[C@](C)(CO)[C@H](O)CC[C@@]2(C)[C@@H]3CC(=O)N2CCOCC2)cc1 | . | . | 89.1µM* | . | . | .
COc1cc(SC)ccc1C(=O)NCc1ccccc1 | 20.6µM* | 0.0% | -22.5% | -130.5% | i | 2.9%
Cn1cc(C(=O)N2CCC3(CCN(C4CCOCC4)CC3)C(CO)C2)cn1 (stereo unspecified) | . | . | 0.2% | . | . | .
COc1cccc(NC(=S)NC(C)c2ccc(OC)c(OC)c2)c1 (stereo unspecified) | i | 1.7% | -16.4% | -5.9% | i | 3.2%
CCN(C(=O)c1coc(=O)c(Br)c1)c1ccc2c(c1)OCO2 | i | ? | ? | ? | i | 13µM*
CCCCCCOc1ccc(CNc2cccc3ccccc23)cc1 | . | . | 4.47µM* | . | . | .
CCNc1c(NC(=O)Nc2ccccc2Br)c(=O)oc2ccccc12 | . | . | -11.8% | . | . | .
CC(OC(=O)c1csc(NCc2ccccc2)n1)C(=O)NC1(C#N)CCCCC1 (stereo unspecified) | . | . | -11.9% | . | . | .
Cc1cc(NC(=O)CSCC(=O)Nc2ccccc2Oc2ccccc2)no1 | 10.3µM* | 0.5% | 1.1% | -9.5% | ? | 21.0%
COc1cc2c(cc1NC(=O)CSc1nc3ccc(C)cc3[nH]1)oc1ccccc12 | . | . | . | 14.3% | . | 5.17µM*
